Experimental data taken from PubChem BioAssay (NCI).
This is part of a sample that, as a whole, favours compounds with a hit. Of some 83,000 tested, about 20% had one in any assay.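 The test compound was applied at a single concentration to cells in 96-well plates for 48 hours, and percent growth was recorded.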 Values without a mark were called inactive. Activity calls are given as the source filed them. How the source made its calls: active means growth percent below 10; inactive means the rest.

Experiments:
Test in all cases: NCI-60 one-dose screen, 48 h (100 = growth as untreated, 0 = no growth, -100 = all killed)
Conditions in all cases: 10 µM unless noted
HT29 colon = system: HT29 colon
SNB-75 CNS = system: SNB-75 CNS
SNB-19 CNS = system: SNB-19 CNS
U251 CNS = system: U251 CNS
PC-3 prostate = system: PC-3 prostate
SK-MEL-5 melanoma = system: SK-MEL-5 melanoma
UACC-62 melanoma = system: UACC-62 melanoma
LOX IMVI melanoma = system: LOX IMVI melanoma
SK-MEL-28 melanoma = system: SK-MEL-28 melanoma
SK-MEL-2 melanoma = system: SK-MEL-2 melanoma
SN12C renal = system: SN12C renal
UO-31 renal = system: UO-31 renal
TK-10 renal = system: TK-10 renal
CAKI-1 renal = system: CAKI-1 renal
A498 renal = system: A498 renal
CCRF-CEM leukemia = system: CCRF-CEM leukemia
MOLT-4 leukemia = system: MOLT-4 leukemia
ACHN renal = system: ACHN renal
EKVX NSCLC = system: EKVX NSCLC

Row | Compound | growth (HT29 colon) | growth (SNB-75 CNS) | growth (SNB-19 CNS) [%] | growth (U251 CNS) | growth (PC-3 prostate) | growth (SK-MEL-5 melanoma) | growth (UACC-62 melanoma) | growth (LOX IMVI melanoma) | growth (SK-MEL-28 melanoma) | growth (SK-MEL-2 melanoma) | growth (SN12C renal) | growth (UO-31 renal) | growth (TK-10 renal) | growth (CAKI-1 renal) | growth (A498 renal) | growth (CCRF-CEM leukemia) | growth (MOLT-4 leukemia) | growth (ACHN renal) | growth (EKVX NSCLC)
1 | COc1ccc(NC(=O)CSc2nc3ccccc3c(=O)n2Cc2cc(OC)c(OC)c(OC)c2)cc1 | 110% | 66.3% | 95.8 | 97.7% | 85.1% | 87.5% | 74.2% | 94.5% | 94% | 93% | 79.6% | 73.5% | 96.5% | 95.6% | 87.1% | 90.1% | 68.8% | – | –
2 | COc1cc2nc(SCc3cc(OC)c(OC)c(OC)c3)n(Cc3ccccc3)c(=O)c2cc1OC | 10.6% | -16.6% (active) | 48.8 | 29% | 48.8% | -8.17% (active) | 23.4% | 37.7% | 39.2% | -9.82% (active) | 41.2% | 34.7% | 64.3% | 25.7% | -5.24% (active) | 23% | 16.7% | 39.2% | –
3 | Oc1ccc(N=Cc2ccccc2)cc1 | 105% | 105% | 98.8 | 96.1% | 68.3% | 83.4% | 97.5% | 95.3% | 113% | 94% | 96.5% | – | 108% | 105% | 78.1% | 5.42% (active) | 3.61% (active) | 57.3% | –
4 | CCCCCCCCCCC/C=C\C[C@H](O)C/C=C1/C(=O)C=C[C@@H]1C/C=C\CCCC(=O)OC | -22.5% (active) | -4.49% (active) | 18.2 | -69% (active) | -20% (active) | -85.3% (active) | -39.9% (active) | -92.4% (active) | -20.4% (active) | -24.4% (active) | -24.7% (active) | -63% (active) | 0.114% (active) | 13.8% | 99.7% | 12.2% | -0.235% (active) | -20.1% (active) | 1.38% (active)
5 | O=C(Nc1ccc(I)cc1)c1cccc([N+](=O)[O-])c1O | 28.1% | 41.2% | 16.8 | 10.3% | 7.46% (active) | -44.1% (active) | – | 8.65% (active) | 21.5% | -11.9% (active) | 20.3% | -0.371% (active) | 7.73% (active) | – | -6.2% (active) | 25.9% | 8.55% (active) | – | 8.49% (active)
6 | CCOC(=O)CC/C(C)=N\Nc1ccc([N+](=O)[O-])cc1 | 52.9% | 93% | 95.5 | 69.1% | 49.7% | 54.3% | 23.5% | 17.1% | 99.9% | 58.8% | 77.6% | 30.3% | 58.2% | 40.6% | 85.1% | 41.7% | 35.4% | 36.8% | 51.9%
7 | C=C1C(=O)O[C@H]2[C@H]1CC/C(COC(=O)NCCc1ccc(Br)cc1)=C\CC[C@@]1(C)O[C@@H]21 | -46.7% (active) | 56.8% | 40.9 | 41.2% | 36.4% | 64% | -54.3% (active) | -68.2% (active) | 30.6% | 57.8% | 16.8% | -20.5% (active) | 25.9% | 22.6% | 79.1% | 4% (active) | -19.1% (active) | – | 57.3%
8 | O=C(O)C(Cc1ccccc1)N1C(=O)/C(=C/C(Cl)=C/c2ccc([N+](=O)[O-])cc2)SC1=S (stereo not drawn) | 30.8% | 43% | 32.2 | 8.38% (active) | 31.2% | 2.03% (active) | -56.4% (active) | -74.2% (active) | 3.14% (active) | 9.02% (active) | 8.76% (active) | 29.4% | 50.1% | – | – | 4.14% (active) | 0.405% (active) | 40.7% | –
9 | CCCCn1c(=O)c(C2CNC(=O)c3ccccc3N2)cc2ccccc21 (stereo not drawn) | 103% | 84% | 91 | 98% | 106% | 102% | 88.4% | 97.3% | 102% | 106% | 85.7% | 93.1% | 109% | 85.8% | 88.7% | 110% | 46.4% | 98.2% | 103%
10 | O=c1[nH]c2ccccc2cc1-c1nnc(Cc2ccccc2)o1 | 57.9% | 69.3% | 86 | 72.4% | 65.5% | 56.8% | 47.9% | 35% | 101% | 78.4% | 74% | 40% | 112% | – | 106% | 19% | 57.1% | 65.9% | –
11 | CCC1CCc2nc3sc(C(=O)Nc4ccccc4C)c(N)c3cc2C1 (stereo not drawn) | 7.01% (active) | 25.9% | 54.1 | 42% | 26.8% | 26.6% | 33.2% | 35% | 49.5% | 21.9% | 58% | 37.6% | 59.6% | 29.4% | 33.2% | 18.7% | 39.7% | 47.4% | –
12 | Cc1ccc2c(c1)ncn2-c1ncnc2c1CC(C)c1ccccc1N2C (stereo not drawn) | 0.836% (active) | 43.9% | 37.6 | 12.1% | 20.9% | -49.2% (active) | 21.5% | 20.8% | 44.4% | 32.7% | 21.2% | 26.9% | 8.21% (active) | 19.6% | -11.7% (active) | 13.3% | 12% | 20.2% | 40.8%
13 | NC(=O)c1c(NC(=O)c2ccc3c(c2)OCO3)sc2c1CCC(=O)C2 | -45.5% (active) | -12.6% (active) | 14.3 | -9.21% (active) | 3.13% (active) | -94.2% (active) | -37.8% (active) | 15% | -38.7% (active) | -57.8% (active) | 8.18% (active) | – | -20.2% (active) | -80% (active) | -3.77% (active) | -33.3% (active) | -20.8% (active) | -57.7% (active) | 5.58% (active)
14 | C=C1C(=O)O[C@H]2[C@H]1CC/C(COC(=O)NCc1ccc(OC)cc1)=C\CC[C@@]1(C)O[C@@H]21 | -4.4% (active) | 96.4% | 61.7 | 67.4% | 52.9% | 87% | 27.5% | 13.9% | 51.2% | 53.4% | 32.8% | 18.4% | 31.2% | 15% | 89.4% | 3.72% (active) | 24.2% | 4.28% (active) | 75.9%
15 | COc1ccc(C2CC(=O)Nc3c2c(C)nn3-c2nc3ccccc3[nH]2)cc1OC (stereo not drawn) | 95.3% | 50.9% | – | 84.4% | 75.4% | 71.2% | 68.8% | 44.2% | 88.1% | 77.8% | 89.9% | 52.4% | – | 72.8% | 3.48% (active) | 5.82% (active) | -31.5% (active) | 85.2% | –
16 | CSc1nc(-c2cc3ccccc3o2)cc(-c2ccc(Cl)cc2)c1C#N | -50.6% (active) | -36% (active) | 55.1 | 6.2% (active) | 22.2% | 55.3% | -17.1% (active) | 16.8% | 65.2% | 23.8% | 36.8% | -18.2% (active) | 54.7% | 48% | 81.9% | 86.8% | 94.5% | -63% (active) | 73.7%
17 | O=C(Nc1ccccc1)OCC1OCOC(COC(=O)Nc2ccccc2)C1OC(=O)Nc1ccccc1 (stereo not drawn) | 43.1% | 32% | 73.2 | 74.9% | 64.2% | 67.8% | 73.1% | 29.7% | 39.2% | 109% | 77.3% | 85.6% | 83.3% | 91.7% | 69% | 29.5% | 73.8% | 48.4% | –
18 | CN(C)CCCNC(=O)C(c1ccccc1)c1ccccc1 | 95.9% | 94.5% | 97.3 | 98.2% | 99.1% | 103% | 98.8% | 89.3% | 109% | 95.6% | 96.8% | 84.1% | 88.2% | 99.5% | 104% | 100% | 85.3% | 93.5% | 106%
19 | COc1ccc(C2=NN(c3ccc(S(N)(=O)=O)cc3)C(c3cn(-c4ccccc4)nc3-c3ccc(Cl)cc3)C2)cc1 (stereo not drawn) | 82.6% | 89.9% | 92.5 | 84.1% | 66.7% | 99.9% | 88.5% | 87.3% | 103% | 94.7% | 96.7% | 60.5% | 90.6% | 90.9% | 76.4% | 73.3% | 69.2% | 95.4% | –
20 | COc1cc(Cn2c(SCCC(=O)Nc3ccc(F)cc3)nc3ccccc3c2=O)cc(OC)c1OC | 86.9% | 80.3% | 80.4 | 95.2% | 75.8% | 85% | 76.4% | 90.9% | 99.8% | 81.3% | 82.9% | 53.7% | 101% | 74% | 63.3% | 86.8% | 49% | 81.9% | –
